Compound activity (PubChem BioAssay)
DT40 TDP1 no CPT: qHTS for Inhibitors of human tyrosyl-DNA phosphodiesterase 1 (TDP1): qHTS in cells in absence of CPT | Potency, µM (highest dose often 46.2 µM), inactives show top-dose activity change, negative = growth inhibition, usual class: inhibitors | hit rate 15% among 420,000 | DT40 Tdp1-/- hTDP1 cells, no CPT, ATP luminescence, 48 h; note: potency is the fitted concentration of half-maximal effect; % is set by controls: 0 for no effect and ±100 for the full control effect; nearly all actives have a fitted effect of over 55% in size
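Growth of hTDP1-complemented DT40 Tdp1-knockout cells is measured by ATP luminescence after at least 48 hr compound exposure at 37 °C, with DMSO substituting for the 20 nM CPT used in the parallel screen.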
TGFb SMAD3 inh: inhibitors of TGF-b signaling; Potency, µM (top dose mostly 46.1 µM), without a hit: top-dose activity, negative = inhibition, hits mostly inhibitors; hit rate 1.2% among 410,000; HepG2 CAGA-GFP TGF-b/SMAD3 reporter, GFP fluorescence, 18 h; TGF-beta stimulated, 500 pg/mL final; note: potency is the fitted concentration of half-maximal effect; % is set by controls: 0 for no effect and ±100 for the full control effect; nearly all actives have a fitted effect of over 65% in size
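Inhibition of TGF-beta-driven CAGA-GFP reporter expression in HEPG2 cells is measured by cellular GFP fluorescence after 18 h stimulation with 500 pg/mL recombinant TGF-beta in 1% FBS medium at 37 degrees C.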
HepG2 viability: counter-screen for TGF-b inhibitors: cytotoxicity in HepG2 cells. HepG2 CAGA-GFP viability, ATP luminescence, 18 h. Potency, µM (titrated, usually from 46.1 µM), for inactives: top-dose activity change, negative = cytotoxicity, actives largely listed as cytotoxic. hit rate 0.76% among 410,000; note: potency is the fitted concentration of half-maximal effect
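HepG2 CAGA-GFP cells (1000/well, DMEM with 1% FBS) received compound, then TGF-beta at 500 pg/mL final, and were incubated 18 hours at 37 degrees C. Viability was read by CellTiter-Glo luminescence. Media-only wells were set as complete cell-killing and DMSO as no toxicity.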
TDP1 cell CPT: DT40-hTDP1 cell growth loss with CPT; Potency, µM (series often up to 46.2 µM), for the others: at the highest dose activity change, negative = growth inhibition, usual class: inhibitors; AID 686979; hit rate 12% among 420,000; chicken DT40 Tdp1-/-;hTDP1 cells + 20 nM CPT, ATP luminescence, 48 h; note: potency is the fitted concentration of half-maximal effect; % is set by controls: 0 for no effect and ±100 for the full control effect; nearly all actives have a fitted effect of over 55% in size
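Chicken DT40 Tdp1-/- cells stably complemented with human TDP1 were seeded at 400 cells/well in medium containing 20 nM camptothecin, exposed to pin-transferred compounds, and grown at 37 °C for at least 48 hr. Viability was read as ATP luminescence.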
TDP1 inh: inhibitors of human tyrosyl-DNA phosphodiesterase TDP1 | Potency, µM (doses to about 130 µM), without a hit: at the highest dose activity change, negative = inhibition, usual class: inhibitors | recombinant TDP1, AlphaScreen DNA substrate cleavage | AID 485290 | Q9NUW8 | hit rate 0.28% among 350,000; note: potency is the fitted concentration of half-maximal effect; % is set by controls: 0 for no effect and ±100 for the full control effect; nearly all actives have a fitted effect of over 40% in size
Target sequence (Q9NUW8 whole entry, looked up): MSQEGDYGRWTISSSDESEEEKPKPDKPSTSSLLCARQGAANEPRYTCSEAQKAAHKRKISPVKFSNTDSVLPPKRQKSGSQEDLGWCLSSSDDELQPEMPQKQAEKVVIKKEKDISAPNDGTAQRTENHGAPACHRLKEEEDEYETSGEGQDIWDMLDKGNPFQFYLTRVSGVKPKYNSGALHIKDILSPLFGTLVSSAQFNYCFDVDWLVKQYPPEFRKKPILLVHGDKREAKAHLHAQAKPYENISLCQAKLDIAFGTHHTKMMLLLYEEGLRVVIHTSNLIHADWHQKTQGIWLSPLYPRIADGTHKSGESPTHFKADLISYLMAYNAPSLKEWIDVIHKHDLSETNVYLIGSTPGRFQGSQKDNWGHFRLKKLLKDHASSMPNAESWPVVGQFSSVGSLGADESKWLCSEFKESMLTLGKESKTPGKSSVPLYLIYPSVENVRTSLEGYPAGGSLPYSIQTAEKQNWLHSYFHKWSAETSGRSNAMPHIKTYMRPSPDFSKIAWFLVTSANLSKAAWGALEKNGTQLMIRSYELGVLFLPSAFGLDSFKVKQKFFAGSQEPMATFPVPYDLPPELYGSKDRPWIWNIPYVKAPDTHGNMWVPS
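Compounds were preincubated with Tdp1 (1 nM final) for 15 min at room temperature before substrate (15 nM final) started a 5 min reaction; beads (10 ug/ml final) were then added for 10 min before AlphaScreen detection.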
IL-1B inflam inh: blocks inflammasome-driven IL-1 beta release; THP-1 LPS/ATP IL-1B secretion, AlphaLISA, 16 h; active compounds read low; activity change, % at 57.5 µM; hit rate 4.7% among 360,000; in the data active = activity change below about -50%; inconclusive = mostly about -30% to -49%; note: % is set by controls: 0 for no effect and ±100 for the full control effect
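THP-1 cells pretreated 1 hr with compounds (up to 57.5 uM final), then stimulated with LPS (250 ng/mL final) plus ATP (1.25 mM final); secreted IL-1B measured by AlphaLISA after 16 hr, decreased signal indicating inhibition.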
The depositor's hits bear a star; ? = inconclusive; · = not tested or not shown; [ ] = dose if it differs, or a comment. Only some compounds are listed: those with a hit (about 18% of all), similar ones and a draw of the others. Unless noted, calls come from the whole dose curve; as a rule, active = well fitted curve in the direction sought with a large enough effect; inconclusive = small, poorly fitted or top-dose-only effect, or another doubt; inactive = no such curve, though single readings can be large; an effect the other way counts as inactive or inconclusive.

SMILES | DT40 TDP1 no CPT | TGFb SMAD3 inh | HepG2 viability | TDP1 cell CPT | TDP1 inh | IL-1B inflam inh
O=c1[nH]ncc2c3ccccc3n(Cc3ccccc3F)c12 | ? | 5.2% | -10.7% | -0.5% | -2.0% | 29.9
COc1ccccc1NS(=O)(=O)c1cc(NC(=S)Nc2cc(C)cc(C)c2)ccc1Cl | 5.17µM* | ? | -25.6% | 11.6µM* | 4.6% | ?
CC(=O)Nc1cccc(Nc2nc3ccccc3n3c(C)nnc23)c1 | 2.31µM* | -2.8% | -30.7% | 2.59µM* | -1.3% | ·
CC(C)(C)c1ccc(-c2nc(C#N)c(N3CCC(C(N)=O)CC3)o2)cc1 | ? | 5.6% | -31.2% | 15.4% | · | -94.2*
COc1ccc(-c2cc(C(=O)N3CCCCC3)c3ccccc3n2)cc1 | ? | 5.0% | -1.1% | 16.4µM* | -13.5% | -25.5
COC(=O)c1ccc(C(NC(=O)OCc2ccccc2)/C(=C/[C@@H](C)C(=O)NCc2ccc(OC)c(OC)c2)c2cccnc2)cc1 (some centres not stated) | · | · | · | · | 5.1% | ·
O=C(NCc1ccco1)c1cc(S(=O)(=O)N2CCCC2)ccc1Cl | 26.6% | 1.3% | -5.9% | -25.2% | 2.9%[56.1 µM] | 9.1
C=CCn1c(=O)[nH]c2cc(C(=O)N3CCN(c4cccc(Cl)c4)CC3)ccc2c1=O | 7.31µM* | ? | -16.8% | 9.2µM* | 4.9% | -2.9
Cc1nn(-c2ccccc2)c(C)c1C(=O)OCC(=O)NC12CC3CC(CC(C3)C1)C2 | 23.1µM* | -7.0% | -12.9% | ? | 2.1% | -29.6
CCCCOc1ccc(C(=O)NCC(=O)NCC2CCCO2)cc1 (configuration not stated) | ? | 1.0% | 6.9% | ? | 3.0% | 15.1
COc1ccccc1C(=O)NCCC(=O)Nc1cccc(C)n1 | 11.3% | -4.2% | -2.9% | 10.1% | 1.6% | 0.0
Clc1ccc(C(c2ccccc2)N2CCN(c3ccccn3)CC2)cc1 (configuration not stated) | 18.4µM* | -4.6% | -11.6% | ? | 2.6% | 11.4
COc1ccc(C(=O)CC(=O)C(=O)Nc2ccccc2C(F)(F)F)cc1 | 6.51µM* | -11.4% | -17.1% | 10.3µM* | · | 19.4
COc1cccc(CC(NC(C)=O)C(=O)NC2CCN(C(=O)c3ccc(Cl)cc3)CC2)c1 (configuration not stated) | 5.8µM* | 6.3% | 6.4% | -21.9% | 1.4% | -5.2
Cc1cccc(C(=O)NN(C)c2nc(-c3ccccc3)nnc2C(F)(F)F)c1 | 2.59µM* | -26.9% | 3.2% | 20.6µM* | 2.0% | 4.5
COc1ccc(CNC(=O)c2cc(-c3ccc(C)cc3)nc3n[nH]c(-c4ccc(Br)cc4)c23)cc1 | -1.1% | -5.6% | 2.6% | -12.5% | -1.5% | ·
CC(OC(=O)C1CC1)C(=O)Nc1ccc([N+](=O)[O-])cc1Cl (configuration not stated) | 4.2% | 5.3% | -0.9% | -4.0% | 2.3% | -2.1
COc1ccc(NC(=O)/C(=C\c2ccncc2)NC(=O)c2ccccc2)cc1 | -5.8% | 7.6% | 2.8% | 4.1% | 1.1% | 1.9
C/C(=N\Nc1ccc([N+](=O)[O-])cc1[N+](=O)[O-])c1ccc(-n2nncc2C(C)(C)C)cc1 | 13µM* | -18.1% | -26.2% | 20.6µM* | 10.5% | -12.0
Cc1cc2oc(C(=O)N(Cc3ccccc3)C3CCS(=O)(=O)C3)c(C)c2cc1C (configuration not stated) | 16.4µM* | 30.8% | -13.3% | 25.9µM* | 7.2%[56.1 µM] | -4.5
CCCn1c(SCC(=O)c2cc(OC)ccc2OC)nnc1C(C)C | ? | 0.8% | -1.3% | 15.8µM* | -4.2% | -19.5
Cc1cccc(NC(=S)NNC(=O)c2ccccc2OC(F)F)c1 | 29.1µM* | -13.4% | -18.1% | 23.1µM* | 9.8% | -3.9
CC(C)NC(=S)N/N=C/c1cccs1 | 0.82µM* | ? | -15.2% | 0.92µM* | 4.7% | -0.9
COC(=O)CNC(=O)C(C)(C)Oc1ccc(Cl)cc1 | -17.3% | -1.4% | -5.3% | -20.1% | 5.7% | 6.8
Cc1ccccc1C(=O)NCC(=O)Nc1ccc(C)c(S(=O)(=O)N2CCCCCC2)c1 | ? | -9.9% | 2.8% | ? | 4.5% | -4.1
SMILES | DT40 TDP1 no CPT | TGFb SMAD3 inh | HepG2 viability | TDP1 cell CPT | TDP1 inh | IL-1B inflam inh
Cc1ccc(C(=O)N(CC#N)CC#N)cc1C | -9.6% | 11.0% | 12.7% | -17.2% | 2.4% | 20.2
CSc1nc(NCc2ccccc2)c2c3c(sc2n1)CN(C)CC3 | 23.1µM* | 26.9% | -24.7% | 23.1µM* | 7.2% | ?
Cc1ccccc1CN1CCC(CNc2ncnc3onc(-c4ccc(Cl)cc4)c23)CC1 | 16.4µM* | 5.6% | 3.9% | ? | 1.1% | ·
Cc1cc(Br)cn2c(Cc3ccccc3)c(-c3ccc(Cl)cc3)nc12 | -20.1% | · | · | -2.4% | · | 68.8
COc1ccc(-c2csc3ncnc(Nc4cccc(F)c4)c23)cc1 | -30.8% | 4.9% | -17.6% | ? | -3.8% | ·
COc1cc(C2C(C#N)=C(N)Oc3cc4c(cc32)OCO4)cc(OC)c1OC (configuration not stated) | 0.164µM* | ? | 5.8% | 0.184µM* | 8.4% | 80.7
COC(=O)C(NC(=O)c1ccccc1)C(C)(C)SCc1ccccc1 (configuration not stated) | 18.4µM* | 21.5% | 29.2% | ? | · | 8.2
COc1ccc(OC)c2sc(N3CCc4ccccc4C3)nc12 | -7.9% | 5.8% | -5.3% | 0.7% | 7.2% | -0.3
Cc1cc2c(=O)oc(-c3ccc(Br)cc3)nc2s1 | -19.0% | 11.5% | 0.0% | 14.9% | 3.8% | 9.8
COc1ccc(F)cc1C(=O)C1CCCN(Cc2cn(C)c3ccccc23)C1 (configuration not stated) | 13µM* | ? | -24.8% | 14.6µM* | 3.6% | -77.9*
COC(=O)C1CCN(C(=O)C2CCC(=O)N(CCc3cccc(F)c3)C2)CC1 (configuration not stated) | 30.5% | 14.2% | 13.9% | -1.8% | 2.9% | 10.0
COCCN(CCOC)c1nc(C)nc2c1nc(-c1ccccc1)n2CCCN(C)C | · | · | · | · | 7.5% | ·
COC(=O)CCCC1=CC2=C(c3ccccc3)C(=O)C(C)(OC(=O)C3CCCC3)C(=O)C2=CN1CCCOC(C)C (configuration not stated) | · | · | · | · | 11.9%[12.3 µM] | ·
